Measurements: PubChem BioAssay (Tox21)
A number with no mark means an inactive call. Inconclusive results are not listed. Entries that show only a call come without a potency. Activity calls are given as the source filed them. Unless noted, the call rests on the fitted dose curve; in most records, active means well fitted curve in the direction sought with a large enough effect in the repeat runs; inconclusive means weak or mixed curves; inactive means no such curve, though single readings can be large; an effect the other way counts as inactive or inconclusive.

Key:
[1] = target: Thyrotropin receptor (Homo sapiens) (UniProt P16473); experiment: qHTS assay to identify small molecule agonists of the thyroid stimulating hormone receptor (TSHR) signaling pathway (AID 1224843; calls by dose curve; further: nearly all actives have a fitted effect of over 45% in size)
Thyrotropin receptor (Homo sapiens), sequence (P16473 whole entry, looked up): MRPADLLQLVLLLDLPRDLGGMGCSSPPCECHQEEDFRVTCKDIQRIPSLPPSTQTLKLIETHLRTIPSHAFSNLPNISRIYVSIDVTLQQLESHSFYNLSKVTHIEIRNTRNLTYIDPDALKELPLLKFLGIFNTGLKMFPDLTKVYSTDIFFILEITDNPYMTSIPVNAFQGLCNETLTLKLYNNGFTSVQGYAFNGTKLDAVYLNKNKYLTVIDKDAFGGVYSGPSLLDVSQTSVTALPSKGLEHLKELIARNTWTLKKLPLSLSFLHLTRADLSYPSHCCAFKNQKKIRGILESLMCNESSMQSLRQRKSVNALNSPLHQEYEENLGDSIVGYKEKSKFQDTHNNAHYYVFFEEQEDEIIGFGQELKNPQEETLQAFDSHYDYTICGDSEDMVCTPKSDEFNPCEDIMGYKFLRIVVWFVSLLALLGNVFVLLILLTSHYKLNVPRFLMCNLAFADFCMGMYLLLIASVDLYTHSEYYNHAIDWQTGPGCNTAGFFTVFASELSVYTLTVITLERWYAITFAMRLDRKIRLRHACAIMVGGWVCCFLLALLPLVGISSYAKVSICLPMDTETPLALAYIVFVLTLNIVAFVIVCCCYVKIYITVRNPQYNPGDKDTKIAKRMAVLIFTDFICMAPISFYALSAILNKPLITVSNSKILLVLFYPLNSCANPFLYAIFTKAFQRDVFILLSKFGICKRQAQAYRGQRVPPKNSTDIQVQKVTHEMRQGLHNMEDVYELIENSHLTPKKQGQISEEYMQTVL
In short: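 Steps: seed 800 TSHR-HEK293 cells per well; add test compound and hold 30 min at ambient temperature; dispense cAMP-d2 then anti-cAMP cryptate; incubate 1 h at ambient; measure fluorescence intensity.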

[2] = qHTS assay to identify small molecule agonists of the hypoxia (HIF-1) signaling pathway - cell viability counter screen (AID 1224844; calls by dose curve; further: nearly all actives have a fitted effect of over 50% in size; further: potency means the concentration at half of the fitted maximal effect)
In short: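 ME-180 HRE-bla cells, 2,000/well, 0.5% dialyzed FBS; 5 hr settle, 17 hr compound at 37C/5% CO2; CCF4-AM reporter read first, then CellTiter-Glo luminescence after 30 min RT.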

[3] = qHTS assay to identify small molecule agonists of H2AX (AID 1224845; active means well fitted activation curve with a large enough effect in the signal ratio in the repeat runs, not every such curve was filed as active; the % refers to the signal ratio)
In short: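 Wild-type CHO-K1 cells, plated overnight, exposed 3hr at 37C to 15 concentrations (0.76% DMSO final). Lysed, then HTRF anti-pH2AX (S139) cryptate and anti-H2AX-d2 antibodies, 24 hr room temperature; 665/620 nm emission read.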

[4] = qHTS assay to identify small molecule agonists of H2AX - cell viability counter screen (AID 1224847; calls by dose curve; further: top concentration of the series differs between compounds; nearly all actives have a fitted effect of over 30% in size)
In short: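 Cytotoxicity counter screen in wild-type CHO-K1 cells: a 3 hr compound treatment at 37C across 15 concentrations, followed by CellTiter-Glo luminescence to gauge viable cells.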

[5] = qHTS assay to identify small molecule antagonists of the estrogen related receptor (ERR) signaling pathway from Tox21 library (AID 1224848); further: nearly all actives have a fitted effect of over 50% in size
In short: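 Luminescent reporter read-out (ONE-Glo) from NTP's ERR cell line after 18 h treatment at 37 C with DMSO-dissolved Tox21 compounds; cells pre-plated 6 h beforehand at 2,000 per well.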

[6] = qHTS assay to identify small molecule agonists of the estrogen related receptor (ERR) signaling pathway from Tox21 library (AID 1224849; calls by dose curve; further: nearly all actives have a fitted effect of over 15% in size); conditions: ERR reporter cell line, ONE-Glo luciferase, 18 h; at 92.4 µM (top of the series) unless noted
In short: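 ERR cells, 6 h pre-incubation 37 C/5% CO2; cpd in DMSO pinned; 18 h 37 C; ONE-Glo added, 30 min RT; luminescence read. Agonist mode, qHTS.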

[7] = qHTS RealTime-Glo MT Cell Viability Assay in HepG2 cells - 24 hour (AID 1224867); further: nearly all actives have a fitted effect of over 50% in size
In short: (§1)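 Tox21 10K library screened in qHTS format on HepG2 cells carrying RealTime-Glo reagents. Compounds were added after a 5 h preincubation, and the luminescent signal from continuous culture was measured repeatedly during 40 h treatment.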

[8] = qHTS RealTime-Glo MT Cell Viability Assay in HEK293 cells - 32 hour (AID 1224868); further: top concentration of the series differs between compounds; nearly all actives have a fitted effect of over 50% in size
In short: (§2)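 Luminescence generated by NanoLuc from substrate produced by living HEK293 cells served as the viability signal. Each value reflects the reading at its stated time point during continuous 40 h compound exposure at 37 C.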

[9] = A CellTox Green Cytotoxicity Assay to monitor cytotoxicity in HEK293 cells - 0 hour (AID 1224869); further: nearly all actives have a fitted effect of over 50% in size
In short: (§3)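 Nonlytic real-time cytotoxicity: HEK293 + CellTox Green reagent plated, 5 h preincubation, pintool compound addition (23 nL in DMSO), 37 C for 40 h, fluorescence measured at successive time points.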

[10] = A CellTox Green Cytotoxicity Assay to monitor cytotoxicity in HEK293 cells - 40 hour (AID 1224871); further: nearly all actives have a fitted effect of over 45% in size
In short: as §3

[11] = qHTS RealTime-Glo MT Cell Viability Assay in HEK293 cells - 16 hour (AID 1224872)
In short: as §2

[12] = qHTS RealTime-Glo MT Cell Viability Assay in HepG2 cells - 8 hour (AID 1224873); further: nearly all actives have a fitted effect of over 55% in size
In short: (§4)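 HepG2 cells (600/well) mixed with RealTime-Glo MT reagent, settled 5 h at 37 C/5% CO2 before compound addition. Nonlytic NanoLuc luminescence from viable-cell prosubstrate reduction read repeatedly during 40 h treatment at 37 C.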

[13] = qHTS RealTime-Glo MT Cell Viability Assay in HEK293 cells - 40 hour (AID 1224874); conditions: RealTime-Glo luminescence; max response: active compounds read low; further: nearly all actives have a fitted effect of over 50% in size
In short: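 Cells were seeded together with NanoLuc luciferase and a prosubstrate that viable cells reduce to a luciferase substrate. After a 5 h incubation at 37 C/5% CO2, compounds were added and luminescence was measured repeatedly during 40 h of treatment.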

[14] = A CellTox Green Cytotoxicity Assay to monitor cytotoxicity in HEK293 cells - 24 hour (AID 1224875); further: nearly all actives have a fitted effect of over 45% in size
In short: as §3

[15] = A CellTox Green Cytotoxicity Assay to monitor cytotoxicity in HepG2 cells - 16 hour (AID 1224876); further: nearly all actives have a fitted effect of over 45% in size
In short: (§5)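 Read-out is fluorescence of a cyanine dye excluded from live cells that stains DNA of dead HepG2 cells, with signal proportional to cytotoxicity. Plates were read at 0, 8, 16, 24, 32 and 40 h after compound addition.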

[16] = qHTS RealTime-Glo MT Cell Viability Assay in HepG2 cells - 32 hour (AID 1224877); further: nearly all actives have a fitted effect of over 55% in size
In short: as §1

[17] = A CellTox Green Cytotoxicity Assay to monitor cytotoxicity in HepG2 cells - 24 hour (AID 1224878); further: nearly all actives have a fitted effect of over 45% in size; further: potency means the concentration at half of the fitted maximal effect
In short: as §5

[18] = A CellTox Green Cytotoxicity Assay to monitor cytotoxicity in HepG2 cells - 40 hour (AID 1224879); further: nearly all actives have a fitted effect of over 40% in size; further: potency means the concentration at half of the fitted maximal effect
In short: as §5

[19] = qHTS assay to identify small molecule agonists of the hypoxia (HIF-1) signaling pathway (AID 1224846; active means well fitted activation curve with a large enough effect in the signal ratio in the repeat runs, not every such curve was filed as active; the % refers to the signal ratio)
In short: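 Cell line: CellSensor HRE-bla ME-180; 2,000 cells/well; 0.5% dialyzed FBS; 5 h preincubation; DMSO compound pin transfer; 17 h, 37C, 5% CO2; CCF4-AM added; bla FRET signal scored for activation.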

[20] = qHTS RealTime-Glo MT Cell Viability Assay in HepG2 cells - 40 hour (AID 1224870); further: nearly all actives have a fitted effect of over 50% in size
In short: as §4

Compound	Potency [1]	Potency [2]	Potency [3]	Potency [4]	Potency [5]	activity change, positive = activation [6]	Potency [7]	Potency [8]	Potency [9]	Potency [10]	Potency [11]	Potency [12]	max response [13] [%]	Potency [14]	Potency [15]	Potency [16]	Potency [17]	Potency [18]	outcome [19]	Potency [20]
CC1CC(OC(=O)C(O)c2ccccc2)CC(C)(C)N1C (centres undefined)	inactive	inactive	inactive	inactive	inactive	-3.41% [at 42.5 µM]	inactive	inactive	inactive	inactive	inactive	inactive	0.136	inactive	inactive	inactive	inactive	inactive	–	–
OCCOCC#CCOCCO	inactive	inactive	inactive	inactive	–	–	inactive	inactive	inactive	inactive	inactive	inactive	7.98	inactive	inactive	inactive	inactive	inactive	inactive	–
CC(=O)OCC[N+](C)(C)C	inactive	inactive	inactive	inactive	–	–	inactive	inactive	inactive	inactive	inactive	inactive	1.87	inactive	inactive	inactive	inactive	inactive	–	inactive
O=C1NC(=O)c2cc([N+](=O)[O-])ccc21	inactive	inactive	inactive	inactive	–	–	inactive	inactive	inactive	–	inactive	inactive	2.79	inactive	inactive	–	inactive	inactive	inactive	–
O=C1c2ccccc2C(=O)C1c1nc2ccccc2c(Br)c1O	inactive	inactive	inactive	inactive	–	–	inactive	inactive	inactive	inactive	–	inactive	21.2	inactive	–	inactive	–	4.9 µM (active)	–	inactive
CCn1cc(C(=O)O)c(=O)c2cc(F)c(N3CCNCC3)cc21	inactive	inactive	inactive	inactive	–	–	inactive	inactive	inactive	inactive	inactive	inactive	11.4	inactive	inactive	inactive	inactive	inactive	–	inactive
CCCCCCCCC(CCCCCC)C(=O)O (centres undefined)	inactive	43.6 µM (active)	inactive	–	–	-27.5%	inactive	inactive	inactive	–	inactive	inactive	-3.96	inactive	inactive	inactive	61.6 µM (active)	61.6 µM (active)	–	inactive
Cc1ccc(Cl)c(Nc2ccccc2C(=O)O)c1Cl	inactive	inactive	inactive	inactive	–	–	inactive	inactive	inactive	–	inactive	inactive	-3	inactive	inactive	–	inactive	inactive	–	inactive
